# Data reported in ChEMBL document CHEMBL1961873, “Compounds: GSK PKIS; Assays: Nanosyn kinase panel” (2012).
# Assays:
# [1] = target: Mast/stem cell growth factor receptor Kit (Homo sapiens) (UniProt P10721); conditions: at 1 µM
# [2] = test system: Mast/stem cell growth factor receptor Kit (Homo sapiens), P10721 [D816V]; conditions: at 0.1 µM
# [3] = test system: Mast/stem cell growth factor receptor Kit (Homo sapiens), P10721 [D816V]; conditions: at 1 µM
# [4] = test system: Mast/stem cell growth factor receptor Kit (Homo sapiens), P10721 [T670I]; conditions: at 0.1 µM
# Mast/stem cell growth factor receptor Kit (Homo sapiens), P10721 [T670I], sequence (P10721 whole entry T670I): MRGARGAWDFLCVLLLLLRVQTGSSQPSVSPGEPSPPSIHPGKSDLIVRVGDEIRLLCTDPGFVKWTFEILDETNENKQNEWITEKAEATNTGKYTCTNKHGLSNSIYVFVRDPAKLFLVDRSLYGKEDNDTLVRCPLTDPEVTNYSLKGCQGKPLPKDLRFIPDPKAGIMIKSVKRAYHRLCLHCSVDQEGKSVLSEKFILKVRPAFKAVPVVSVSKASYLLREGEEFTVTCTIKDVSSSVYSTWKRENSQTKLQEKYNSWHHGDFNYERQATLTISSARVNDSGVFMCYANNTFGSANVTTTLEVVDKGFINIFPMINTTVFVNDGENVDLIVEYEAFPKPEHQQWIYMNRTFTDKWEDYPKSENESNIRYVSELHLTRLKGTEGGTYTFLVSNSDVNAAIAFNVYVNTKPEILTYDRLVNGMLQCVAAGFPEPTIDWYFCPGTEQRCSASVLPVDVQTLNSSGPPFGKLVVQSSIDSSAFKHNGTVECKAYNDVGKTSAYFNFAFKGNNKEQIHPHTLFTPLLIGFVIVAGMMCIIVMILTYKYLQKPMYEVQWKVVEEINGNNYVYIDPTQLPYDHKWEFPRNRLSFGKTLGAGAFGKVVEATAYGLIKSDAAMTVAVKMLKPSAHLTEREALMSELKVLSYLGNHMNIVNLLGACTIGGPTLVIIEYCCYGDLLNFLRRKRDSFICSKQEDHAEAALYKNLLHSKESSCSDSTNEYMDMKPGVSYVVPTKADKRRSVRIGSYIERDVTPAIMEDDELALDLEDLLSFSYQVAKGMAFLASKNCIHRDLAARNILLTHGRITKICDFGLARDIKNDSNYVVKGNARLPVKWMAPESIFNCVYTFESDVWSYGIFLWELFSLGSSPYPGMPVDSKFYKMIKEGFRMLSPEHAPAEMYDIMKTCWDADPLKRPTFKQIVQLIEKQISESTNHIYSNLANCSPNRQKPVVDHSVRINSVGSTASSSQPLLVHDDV
# [5] = test system: Mast/stem cell growth factor receptor Kit (Homo sapiens), P10721 [T670I]; conditions: at 1 µM
# [6] = test system: Mast/stem cell growth factor receptor Kit (Homo sapiens), P10721 [V560G]; conditions: at 0.1 µM
# Mast/stem cell growth factor receptor Kit (Homo sapiens), P10721 [V560G], sequence (P10721 whole entry V560G): as the sequence (P10721 whole entry T670I) above, with V560G, I670T counted along it
# [7] = test system: Mast/stem cell growth factor receptor Kit (Homo sapiens), P10721 [V560G]; conditions: at 1 µM
# [8] = target: Tyrosine-protein kinase Lck (Homo sapiens) (UniProt P06239); conditions: at 0.1 µM
# Tyrosine-protein kinase Lck (Homo sapiens), sequence (P06239 2-509 limits assumed): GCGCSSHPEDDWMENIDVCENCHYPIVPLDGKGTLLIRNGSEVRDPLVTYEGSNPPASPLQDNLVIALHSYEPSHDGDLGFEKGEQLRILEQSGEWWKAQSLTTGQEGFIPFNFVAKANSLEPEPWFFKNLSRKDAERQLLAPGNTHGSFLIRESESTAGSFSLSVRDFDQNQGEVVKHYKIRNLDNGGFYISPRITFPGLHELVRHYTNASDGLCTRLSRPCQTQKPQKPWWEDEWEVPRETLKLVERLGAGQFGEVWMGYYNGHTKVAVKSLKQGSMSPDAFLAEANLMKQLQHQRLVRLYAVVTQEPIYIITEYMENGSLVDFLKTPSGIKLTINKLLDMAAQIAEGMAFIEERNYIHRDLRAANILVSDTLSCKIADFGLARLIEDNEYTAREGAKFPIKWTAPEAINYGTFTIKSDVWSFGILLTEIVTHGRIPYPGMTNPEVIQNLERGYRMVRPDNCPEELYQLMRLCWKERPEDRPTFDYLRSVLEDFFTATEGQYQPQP
# [9] = target: Tyrosine-protein kinase Lck (Homo sapiens) (UniProt P06239); conditions: at 1 µM
# [10] = target: Leukocyte tyrosine kinase receptor (Homo sapiens) (UniProt P29376); conditions: at 0.1 µM
# Leukocyte tyrosine kinase receptor (Homo sapiens), sequence (P29376 whole entry): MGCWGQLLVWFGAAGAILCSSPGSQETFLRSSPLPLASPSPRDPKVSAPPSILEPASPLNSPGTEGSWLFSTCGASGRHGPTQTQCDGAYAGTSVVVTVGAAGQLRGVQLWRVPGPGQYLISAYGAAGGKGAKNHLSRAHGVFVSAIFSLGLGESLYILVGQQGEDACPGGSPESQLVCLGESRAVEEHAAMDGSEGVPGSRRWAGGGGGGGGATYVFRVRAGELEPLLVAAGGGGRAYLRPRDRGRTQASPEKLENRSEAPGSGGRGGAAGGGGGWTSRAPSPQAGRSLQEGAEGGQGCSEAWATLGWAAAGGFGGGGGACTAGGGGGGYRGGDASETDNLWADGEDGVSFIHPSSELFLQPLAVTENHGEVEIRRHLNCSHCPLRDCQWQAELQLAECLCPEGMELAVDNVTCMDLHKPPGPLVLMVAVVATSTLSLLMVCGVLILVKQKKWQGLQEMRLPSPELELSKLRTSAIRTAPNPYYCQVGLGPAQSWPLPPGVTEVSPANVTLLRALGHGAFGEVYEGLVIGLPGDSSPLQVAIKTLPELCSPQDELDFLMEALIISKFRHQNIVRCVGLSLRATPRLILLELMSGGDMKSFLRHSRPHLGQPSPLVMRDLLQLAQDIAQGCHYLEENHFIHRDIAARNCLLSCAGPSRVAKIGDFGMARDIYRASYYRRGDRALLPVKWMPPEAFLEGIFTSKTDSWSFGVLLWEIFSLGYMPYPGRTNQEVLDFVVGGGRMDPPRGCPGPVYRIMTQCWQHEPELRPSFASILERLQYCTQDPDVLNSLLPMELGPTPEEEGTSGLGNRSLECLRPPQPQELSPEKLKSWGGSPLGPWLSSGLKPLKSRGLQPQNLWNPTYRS
# Mast/stem cell growth factor receptor Kit (Homo sapiens), P10721 [D816V], sequence (P10721 whole entry D816V): as the sequence (P10721 whole entry T670I) above, with I670T, D816V counted along it
# Mast/stem cell growth factor receptor Kit (Homo sapiens), sequence (P10721 whole entry): as the sequence (P10721 whole entry T670I) above, with I670T counted along it
SMILES,inhibition [1] [%],inhibition [2] [%],inhibition [3] [%],inhibition [4] [%],inhibition [5] [%],inhibition [6] [%],inhibition [7] [%],inhibition [8] [%],inhibition [9] [%],inhibition [10] [%]
c1cc(-c2cnn3nc(N4CCOCC4)ccc23)nc(NC2CC2)n1,20.9,0.53,4.82,7.12,3.28,4.27,5,1.31,3.4,2.15
COc1ccc2[nH]c3c4[nH]c5ccc(OC)cc5c4c4c(c3c2c1)C(=O)NC4=O,79.9,31.6,75.4,6.78,44.2,3.53,31.2,4.72,21.1,37.8
CNC(=O)c1cc(-c2ccc(F)cc2)cc(-c2ccc(S(=O)(=O)N3CCCC3)cc2)c1N,3.53,3.32,1.27,3.02,1.68,-2.57,1.97,2.58,2.91,2.81
COC(=O)Nc1nc2ccc(S(=O)(=O)c3ccc(NC(=O)Nc4cc(C(F)(F)F)ccc4F)cc3)cc2[nH]1,-0.26,3.87,5.14,1.09,-0.17,-0.14,0.67,2.26,3.94,1.63
CCn1cc(-c2ccnc3[nH]ccc23)c(-c2cccc(NC(=O)Nc3ccc(OCc4ccccc4)cc3)c2)n1,-0.41,1.35,-0.05,-1.41,-1.25,-1.87,-1.14,2.58,21.8,1.35
CN(C)CCOc1ccc(-c2nc(-c3ccncc3)c(-c3ccc4c(c3)CC/C4=N\O)[nH]2)cc1,5.36,1.54,6.73,3.27,9.66,1.4,5.96,2.08,13.5,2.54
CC1=C(C(=O)Nc2cc(Cl)c3[nH]ncc3c2)C(c2ccc(C(F)(F)F)cc2)CC(=O)N1 (stereo not given),0.36,4.84,6.4,2.93,4.07,-1.27,-0.62,4.9,27.1,2.35
CS(=O)(=O)CCNCc1ccc(-c2ccc3ncnc(Nc4ccc(OCc5ccccc5)c(C(F)(F)F)c4)c3c2)o1,4.84,2.36,4.65,3.39,2.42,1.13,-2.89,3.56,5.95,3.91
COc1ccc(CNC(=O)c2ccc(-c3cc(-c4nnc(C)o4)ccc3C)cc2)cc1,6.51,-5.34,4.89,2.12,3.18,4.68,4.58,0.44,3.44,1.41
CC(=O)Nc1cccc(C#Cc2cncnc2Nc2ccc(OCc3cccc(F)c3)c(Cl)c2)c1,2.18,1.33,0.94,0.96,-0.24,2.26,5.18,1.97,3.76,0.86
Nc1ncc(-c2cccc(S(N)(=O)=O)c2)c2scc(-c3ccc(F)c(Cl)c3)c12,98.1,-0.67,5.44,3.88,5.82,3.89,50.5,12.9,52.4,10.7
COc1cccc(-n2ncc3c(N/N=C/c4ccc(F)cc4)ncnc32)c1,17.1,7.16,7.84,5.29,5.91,-0.37,5.46,13.5,45.5,4.1
CN1CCC(n2cnc(-c3ccc(F)cc3)c2-c2ccnc(N)n2)CC1,9.51,5.49,7.78,4.69,3.03,-0.68,3.94,2.45,13.7,2.54
COc1ccc(-c2cc(-c3c[nH]nc3-c3ccccn3)ccn2)cc1,9.66,4.3,11.7,4.24,4.17,-1.03,2.87,2.68,5.16,5.4
CC(C)(CO)CNC(=O)c1ccc2c(c1)/C(=N/Nc1ccc(S(N)(=O)=O)cc1)C(=O)N2,6.13,-0.32,9.15,-1.23,-1.94,-0.35,1.1,0.12,3.08,-1.7
CCN(CC)S(=O)(=O)c1ccc(OC)c(Nc2ncc(-c3ccccc3)o2)c1,87.8,3.78,6.46,3.41,48.3,7.63,13.6,4.39,24.8,-0.3
Cc1ccc2c(-c3ccnc(Nc4ccccc4)n3)c(-c3ccc(F)cc3)nn2n1,75.7,1.56,-0.04,0.33,3.98,1.13,27.9,15.8,56.9,2.45

SMILES,inhibition [1] [%],inhibition [2] [%],inhibition [3] [%],inhibition [4] [%],inhibition [5] [%],inhibition [6] [%],inhibition [7] [%],inhibition [8] [%],inhibition [9] [%],inhibition [10] [%]
Cc1ccc(O)cc1Nc1ccnc2cc(-c3ccccn3)ccc12,43.1,23.5,73.7,4.94,3.09,3.25,41.2,33.6,76.6,10.9
NC(=O)c1sc(-n2cnc3ccc(C(F)(F)F)cc32)cc1OCc1ccccc1Br,5.18,5.27,5.73,2.58,3.8,-0.43,-0.61,-0.17,1.85,3.16
COc1ccc(-c2cc3c(N)ncnc3o2)cc1,8.52,1.15,0.89,-0.3,-2.59,4.17,2.93,0.2,5.93,-0.7
Fc1ccc(-c2nn3ccccc3c2-c2ccncc2)cc1,12.1,-1.36,-0.05,-0.12,1.47,-1.06,1.71,1.24,5.7,1.27
NS(=O)(=O)c1ccc(Nc2ncc(-c3ccccc3)o2)cc1,88.6,0.49,2.25,14.9,58.7,9.24,52.5,1.77,6.21,4.12
c1ccc(-c2nc3n(c2-c2ccc4c(c2)OCO4)CCC3)nc1,1.73,2.63,0.34,2.34,2.64,-1.47,-1.27,0.66,3.01,0.09
Cc1cccc2c1NC(=O)/C2=N\Nc1ccc(S(N)(=O)=O)cc1,34.3,1.59,-1.26,6.87,7.06,2.17,6.53,1.96,2.95,2.01
CNC(=O)c1cncc(/C=C/c2ccccc2Cl)c1,10.7,-0.76,3.85,-1.89,3.4,2.25,8.8,4.51,5.49,-0.19
[O-][S+]1CCN(Cc2ccc(-c3ccc4ncnc(Nc5ccc(OCc6cccc(F)c6)c(Cl)c5)c4c3)o2)CC1,10.1,6.9,3.81,2.75,5.16,-2.67,-0.28,2.85,8.2,7.04
COc1cc(N2CCN(C(C)C)CC2)ccc1Nc1nc(Nc2ccc(F)cc2C(N)=O)c2cc[nH]c2n1,4.94,-1.16,2.56,-2.37,-1.31,-1.89,-1.36,2.34,4.79,93.5
O=C(Nc1n[nH]c2cc(-c3ccc(F)cc3)ccc12)C1CC1,5.1,3.06,5.66,3.36,4.92,-2.61,0.08,1.9,7.59,2.47
FC(F)(F)c1cccc(-c2nn3ncccc3c2-c2ccnc(Nc3ccc4c(c3)OCCO4)n2)c1,24.6,1.11,1.8,0.93,3.06,-1,5.35,9.37,45.8,2.06
COc1cc(/C=N/Nc2ncnc3[nH]ncc23)ccc1O,49.4,8.85,12.9,0.9,7.67,1.4,6.17,12.5,54.7,4.08
CCN1CCC(CC(=O)Nc2n[nH]c3nnc(-c4cccc(F)c4F)cc23)CC1,0.38,0.53,0.47,0.27,1.83,1.48,-0.83,2.01,6.17,2.06
COc1ccc(-c2oc3ncnc(N)c3c2-c2ccc(NC(=O)Nc3cc(C(F)(F)F)ccc3F)cc2)cc1,96,2.85,5.19,11.8,88.3,25.5,78.6,21.1,83.9,4.21
COc1cc(Nc2nccc(Nc3ccc4c(C)n[nH]c4c3)n2)cc(OC)c1OC,95.8,10.8,58.7,4.19,43.3,13.1,57.9,34.4,82.4,2.14
Cc1cccc(Nc2ncc(-c3ccccc3)o2)c1,89,1.52,-0.48,4.58,48,6.79,53,3.23,5.7,3.02
